HepG2 tox: qHTS for Inhibitors of TGF-b: Cytotox Counterscreen | HepG2 CAGA-GFP viability, ATP luminescence, 18 h | actives 0.76% (n = 410,000) | Potency, µM (titrated, usually from 46.1 µM), actives largely listed as cytotoxic | AID 588856, 2011
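CellTiter-Glo luminescence gave cytotoxicity after 18 hours at 37 degrees C. The cells were HepG2 CAGA-GFP in 1% FBS DMEM, stimulated with 500 pg/mL TGF-beta after compound addition. %Activity was normalised to no-cell wells (complete cell-killing) and DMSO (no toxicity), and curves were fitted and classified.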
ATXN viability: Viability Counterscreen for Primary qHTS for Inhibitors of ATXN expression; S2 cells (HEK-293 line with an ATXN2-luciferase reporter) viability, CellTiter-Fluor protease fluorescence, 24 h; Potency, µM (doses to about 56.7 µM), most hits filed as cytotoxic; actives 0.49% (n = 400,000); further: nearly all actives have a fitted effect of over 40% in size
ATXN2 expr inh: Primary qHTS for Inhibitors of ATXN expression | Potency, µM (series often up to 57 µM), hits mostly inhibitors | HEK-293 ATXN2-luciferase reporter, luminescence, 24 h | AID 1745845, 2022 | actives 0.72% (n = 360,000); further: nearly all actives have a fitted effect of over 55% in size
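qHTS (up to 57 uM final) was run with 24 h compound exposure of reporter cells at 37 °C. Each well was multiplexed: SteadyGlo luminescence measured ATXN2-luciferase expression after a fluorogenic Gly-Phe-AFC viability readout (25 uM final).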
TGFb SMAD3 inh: qHTS for Inhibitors of TGF-b; HepG2 CAGA-GFP TGF-b/SMAD3 reporter, GFP fluorescence, 18 h; TGF-beta stimulated, 500 pg/mL final; Potency, µM (series often up to 46.1 µM), most hits filed as inhibitors; actives 1.2% (n = 410,000); further: nearly all actives have a fitted effect of over 65% in size
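First, reporter cells (HEPG2 CAGA-GFP) rested 2 h at 37 degrees C. Next, compounds were pinned in and TGF-beta added to 500 pg/mL final. After 18 h, GFP was imaged per cell and summed per well.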
ALOX12 inh: Primary qHTS assay for inhibitors of human arachidonate 12S-lipoxygenase (ALOX12): Round 2 | actives 1.1% (n = 580,000) | purified 12hLO, xylenol orange hydroperoxide absorbance | Polyunsaturated fatty acid lipoxygenase ALOX12 (Homo sapiens), P18054 | Potency, µM (series often up to 108 µM), hits mostly inhibitors | AID 1671190, 2021
Target sequence (P18054 whole entry, looked up): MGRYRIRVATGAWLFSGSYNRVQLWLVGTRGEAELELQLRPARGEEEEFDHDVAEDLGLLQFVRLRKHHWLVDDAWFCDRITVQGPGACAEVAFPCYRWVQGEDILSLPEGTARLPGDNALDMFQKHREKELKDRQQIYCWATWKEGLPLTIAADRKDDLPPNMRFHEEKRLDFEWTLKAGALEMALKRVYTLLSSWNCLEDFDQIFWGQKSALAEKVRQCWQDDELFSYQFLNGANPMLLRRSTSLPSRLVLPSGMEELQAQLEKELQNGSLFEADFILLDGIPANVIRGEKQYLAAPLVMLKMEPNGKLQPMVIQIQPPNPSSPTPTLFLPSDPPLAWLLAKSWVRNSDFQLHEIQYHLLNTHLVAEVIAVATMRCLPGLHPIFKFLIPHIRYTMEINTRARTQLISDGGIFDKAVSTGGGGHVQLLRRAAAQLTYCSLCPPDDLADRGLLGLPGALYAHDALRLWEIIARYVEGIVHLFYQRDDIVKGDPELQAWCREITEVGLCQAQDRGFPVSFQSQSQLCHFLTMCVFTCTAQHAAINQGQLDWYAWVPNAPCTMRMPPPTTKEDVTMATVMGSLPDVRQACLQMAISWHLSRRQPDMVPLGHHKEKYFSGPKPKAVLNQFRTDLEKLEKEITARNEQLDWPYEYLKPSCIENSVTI
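Purified human 12hLO at 150 nM in 25 mM Hepes, 0.01% Triton X-100, pH 7.0, preincubated 15 min at room temperature with compound. Reaction started with 40 uM arachidonic acid, 30 min at room temperature. Hydroperoxide measured by Fe-xylenol orange, 573/405 nm absorbance ratio.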
Hits are given with their value; i = inactive; ? = inconclusive; nt = not tested or not shown. Shown are actives, neighbours in structure and some others; about 2.7% of the full set was active somewhere. The call rests on the fitted dose curve; in most records, active means well fitted curve in the direction sought with a large enough effect; inconclusive means small, poorly fitted or top-dose-only effect, or another doubt; inactive means no such curve, though single readings can be large; an effect the other way counts as inactive or inconclusive.

SMILES	HepG2 tox	ATXN viability	ATXN2 expr inh	TGFb SMAD3 inh	ALOX12 inh
CCn1c(SCC(=O)Nc2ccc3c(c2)OCO3)nc2c(-c3ccc(C)cc3)csc2c1=O	nt	nt	nt	nt	i
O=C(/C=C/c1ccc(Cl)cc1)c1ccc(OC(F)F)cc1OC(F)F	nt	nt	nt	nt	i
O=C(NCCNCc1c[nH]c2ccccc12)c1ccc(F)cc1	nt	nt	nt	nt	7.9µM
O=C(c1ccccc1)c1ccc(OCCCN2CCCC2)cc1	15.8µM	i	i	i	?
CCOC(=O)c1cc(C)n(CC2CCC(C(=O)Nc3ccccc3OC)CC2)c1C (stereo not given)	i	nt	nt	11µM	i
S=C(NCCc1ccccc1)N1CCC2CC1c1c(Cl)cccc12 (stereo not given)	i	i	i	i	?
O=C(Cn1c(=O)n(Cc2ccco2)c(=O)c2ccccc21)Nc1cccc(Cl)c1	i	?	?	10µM	i
CN1CCN(c2ncc3nc(-c4ccccc4)c(=O)n(Cc4ccc(F)cc4)c3n2)CC1	nt	nt	nt	nt	35.5µM
CC(C)C(=O)N1CCN(c2nc3c(s2)CC(C(=O)Nc2ccc(Cl)cc2)CC3)CC1 (stereo not given)	nt	nt	nt	nt	32µM
CN(C)CCCN(C(=O)c1ccc(Cl)s1)c1nc2cc3c(cc2s1)OCO3	i	28µM	?	?	i
O=Nc1ccc(NOC(=O)c2ccccc2Br)cc1	i	i	i	i	?
Cc1ccc(CNc2nc3nc(C)c(CCC(=O)Nc4cccc5ccccc45)c(=O)n3[nH]2)cc1	nt	nt	nt	nt	i
COc1ccc2c(c1OC)C(=O)OC2Nc1nc(-c2ccc(C)cc2)cs1 (stereo not given)	nt	nt	nt	nt	i
COc1ccc(-c2cc(N3CCCC(NC(=O)c4ccc5ncccc5c4)C3)n[nH]2)cc1 (stereo not given)	nt	nt	nt	nt	i
O=C1COc2ccc(-c3ccncc3)nc2CN1Cc1ccc(C(F)(F)F)cc1	nt	nt	nt	nt	i
Cc1[nH]n2c(=O)cc(C(C)(C)C)nc2c1-c1ccccc1	i	i	18µM	i	i
Cc1cc(C(F)(F)F)nc(SC(C(=O)O)c2ccccc2)n1 (stereo not given)	nt	nt	nt	nt	11µM
CC(NC(C)c1ccccc1Cl)c1ccc(F)cc1 (stereo not given)	nt	nt	nt	nt	i
CCC(C(=O)N1CCN(c2ccc(OC)cc2)CC1)n1nc(C)n2c(cc3occc32)c1=O (stereo not given)	i	?	i	10µM	?
CCOC(=O)c1cnn(-c2ccc(OC)cc2)c1C1CCN(C(=O)OC(C)(C)C)CC1	i	i	i	?	14µM
COc1ccc(C2(C(=O)N3CC(CO)C4(CCNCC4)C3)CCCCC2)cc1 (stereo not given)	nt	nt	nt	nt	32µM
Cc1ccccc1C(=O)N1CCN(c2ccc(NC(=O)c3cccc(OC(C)C)c3)cc2)CC1	i	i	i	i	i
COc1cccc(-c2nc(-c3c(C)noc3C)cc3c2cc(C)n3CCN(C)C)c1OC	nt	nt	nt	nt	i
CN(C)CCOc1cccc(N)c1	nt	nt	nt	nt	i
COc1ccc(C=CC(=O)Nc2ccccc2C(=O)O)cc1OC	nt	nt	0.97µM	nt	i
SMILES	HepG2 tox	ATXN viability	ATXN2 expr inh	TGFb SMAD3 inh	ALOX12 inh
COc1ccc(OC)c(-c2csc(N(C)C(=O)c3ccco3)n2)c1	i	35µM	i	i	i
CCc1nc2ccc(C(=O)NCCOc3ccc(OC)cc3)cn2c1N(C)CCCc1ccccc1	i	?	?	14.1µM	i
Cc1noc(C)c1C1CCCN1Cc1cn(-c2ccccc2)nn1 (stereo not given)	nt	nt	nt	nt	i
COc1ccc(OC)c(CNC(=O)C2Cn3cccc3C(=O)N2Cc2cccnc2)c1 (stereo not given)	nt	nt	nt	nt	i
O=S(=O)(c1ccc(-c2csc(=Nc3ccc(F)cc3)n2CCCCCCO)cc1)N1CCCC1	i	?	32µM	?	?
S=c1[nH]nc(CCc2ccccc2)n1-c1ccc(Cl)cc1	i	i	i	i	32µM
Cc1c(O)ccc2c(CN3CCC(O)CC3)cc(=O)oc12	nt	nt	nt	nt	i
